KB-3-1 tox = kills parental KB-3-1 adenocarcinoma cells. KB-3-1 viability, CellTiter-Glo ATP luminescence, 72 h. Potency, µM (titrated, usually from 46.1 µM), most hits filed as cytotoxic. 400,000 tested, 1.4% active; note: % is set by controls: 0 for no effect and ±100 for the full control effect; nearly all actives have a fitted effect of over 60% in size
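72 h, 37 °C compound treatment of KB-3-1 parental cells; CellTiter-Glo added, 10 min, luminescence read. Data corrected against DMSO-only plates and normalized before curve fitting.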
HT1080NT lethal = kills 2HG-producing HT-1080-NT fibrosarcoma cells | 360,000 tested, 1.6% active | Potency, µM (highest dose often 46.1 µM), for inactives: top-dose activity, negative = less viability, most hits filed as cytotoxic | HT-1080-NT fibrosarcoma viability, CellTiter-Glo ATP luminescence, 48 h;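 note: NT is the 2HG producing partner of a matched IDH1 knockdown line; 0% = DMSO-treated cells and -100% = media-only wells without cells; nearly all actives have a fitted effect of over 55% in size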
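Compounds were tested in concentration-response format on HT-1080-NT cells for 48 hours at 37 degrees C. Cell viability came from CellTiter-Glo luminescence; curves were classified by r2, response magnitude and activity.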
HT1080 IDH1KD tx = kills HT-1080 cells with IDH1 knockdown. HT-1080 IDH1 knockdown viability, ATP luminescence, 48 h. Potency, µM (series often up to 46.1 µM), inactives show top-dose activity, negative = toxicity, actives largely listed as cytotoxic. 360,000 tested, 2% active;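 note: 0% = DMSO wells and -100% = cell-free medium wells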
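HT-1080-IDH1KD cells (IDH1 knocked down), 750/well in RPMI with 5% FBS, treated with compound 48 h at 37 degrees C. Viability by CellTiter-Glo luminescence, normalised to DMSO and no-cell wells; concentration-response curves classed.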
HepG2 tox = kills HepG2 cells in TGF-b inhibitor counter-screen; HepG2 CAGA-GFP viability, ATP luminescence, 18 h; Potency, µM (series often up to 46.1 µM), for inactives: top-dose activity change, negative = cytotoxicity, hits mostly cytotoxic; 410,000 tested, 0.76% active
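HepG2 CAGA-GFP cells (1000/well, DMEM with 1% FBS) received compound, then TGF-beta at 500 pg/mL final, and were incubated 18 hours at 37 degrees C. Viability was read by CellTiter-Glo luminescence. Media-only wells were set as complete cell-killing and DMSO as no toxicity.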
TGFb inhibitor = TGF-b pathway inhibition | HepG2 CAGA-GFP TGF-b/SMAD3 reporter, GFP fluorescence, 18 h; TGF-beta stimulated, 500 pg/mL final | Potency, µM (titrated, usually from 46.1 µM), inactives show top-dose activity, negative = inhibition, most hits filed as inhibitors | 410,000 tested, 1.2% active; note: % is set by controls: 0 for no effect and ±100 for the full control effect; nearly all actives have a fitted effect of over 65% in size
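GFP signal (ex488/em500-530) from TGF-beta-stimulated HEPG2 CAGA-GFP cells, 500 pg/mL final, 18 h at 37 degrees C in DMEM plus 1% FBS, normalized to unstimulated and DMSO-stimulated controls.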
KB-V1 cytotox = KB-V1 MDR subline cytotoxicity; KB-V1 MDR cells viability, CellTiter-Glo, 72 h; Potency, µM (doses to about 46.1 µM), actives largely listed as cytotoxic; 400,000 tested, 3.4% active; note: % is set by controls: 0 for no effect and ±100 for the full control effect; nearly all actives have a fitted effect of over 60% in size
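Cytotoxicity toward P-gp-expressing KB-V1 cells was determined as loss of CellTiter-Glo luminescence after 72 h at 37 degrees C. Compounds were tested in quantitative HTS format across a concentration range, with curves fitted to normalized data.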
Active calls of the source: *; i = inactive; ? = inconclusive; nt = no result given; ! = not active in a repeat. Sampled rows, rich in hits. Any-hit rate of the full collection: about 6.6%. Calls come from the whole dose curve; as a rule, active = well fitted curve in the direction sought with a large enough effect; inconclusive = small, poorly fitted or top-dose-only effect, or another doubt; inactive = no such curve, though single readings can be large; an effect the other way counts as inactive or inconclusive. Potency is the fitted concentration of half-maximal effect.

SMILES | KB-3-1 tox | HT1080NT lethal | HT1080 IDH1KD tx | HepG2 tox | TGFb inhibitor | KB-V1 cytotox
CCOc1ccc2ccccc2c1C(=O)N1CCN(c2ccccc2)CC1 | 23µM* | ? | 7.9µM* | -15% | 4% | 4.1µM*
COc1ccc(C(c2c(O)cc(C)n(Cc3ccco3)c2=O)N2CCCCC2)cc1OC (configuration not stated) | i | nt | nt | -16% | 0% | i
Cc1ccc(C(=O)NC(=S)N2CCN(C)CC2)cc1 | i | -7% | -3% | 10µM* | -1% | i
CC(=O)N1CCN(C2c3cccc4cccc(c34)C2NS(=O)(=O)c2ccccc2)CC1 (configuration not stated) | i | 4% | 1% | 7% | -3% | i
CSc1ccc(CNC(=O)Cn2c(-c3cccs3)cc3cc(F)ccc32)cc1 | i | nt | nt | -35% | -9% | i
CCC1CC=CC2C1C(=O)N(Cc1ccccc1)C2c1cccc([N+](=O)[O-])c1 (configuration not stated) | nt | nt | nt | -78% | 10µM* | nt
Cc1c(CCOC(=O)C23CC4CC(CC(C)(C4)C2)C3)sc[n+]1Cc1ccccc1 | ? | ? | 23µM* | -38% | ? | i
O=C(NC1CCCc2ccccc21)c1ccccc1 (configuration not stated) | i | 2% | -7% | -9% | -5% | i
O=C(Nc1cccc(NC(=O)c2cccnc2)c1)c1ccccc1 | i | 0% | 5% | 4% | -1% | i
COc1ccc(NC(=O)C2(c3cccs3)CCOCC2)cc1Cl | i | nt | nt | -1% | -2% | i
Cc1ccc(-c2nn(-c3cccc([N+](=O)[O-])c3)c3c2cnc2ccc(F)cc23)cc1 | i | nt | nt | -10% | 2% | i
CSCCC1NC2(C(=O)Nc3c(C)cc(Cl)cc32)[C@@H]2C(=O)N(C3CCCC3)C(=O)[C@H]12 (some centres not stated) | ? | -1% | -9% | -33% | ? | 4.6µM*
CCOc1ccc2[nH]c(=O)c(CN(Cc3ccc(F)cc3)C(=O)c3ccco3)cc2c1 | 16µM* | ? | 23µM* | 0% | ? | 15µM*
COc1ccc(-c2noc(CSc3nc(N)cc(=O)[nH]3)n2)cc1 | 21µM*! | ? | ? | -3% | -7% | ?
Cc1cc(C)cc(OCC(O)CN2CCC(CN3C(=O)c4cccc5cccc(c45)C3=O)CC2)c1 (configuration not stated) | ? | 18µM* | 18µM* | 20µM* | ? | 5.8µM*
Cc1ccc(-n2ncc3c(N4CCC(C)CC4)ncnc32)cc1C | i | nt | nt | -20% | -22% | i
Cc1onc(-c2ccccc2)c1C(=O)Nc1cc(C(F)(F)F)ccc1N1CCOCC1 | 5.8µM* | ? | 2.9µM* | -16% | -25% | 5.2µM*
Cn1cccc1Cc1nnc(SCC(=O)Nc2ccc(F)cc2)n1CCc1ccccc1 | i | -15% | -8% | -26% | 0% | i
O=c1cc(-c2ccccc2)[nH]n1-c1ccc([N+](=O)[O-])cc1 | ? | ? | 13µM* | -72% | ? | ?
C/C(CC(=O)Nc1ccccn1)=N\NC(=O)c1ccc2ccccc2c1 | i | -3% | -16% | 6% | -11% | i
O=C(CCCc1ccccc1)Nc1ccnn1C1CCN(Cc2ccccn2)CC1 | i | -5% | -17% | 15% | 10% | ?
Cc1ccc(NC(=O)c2cnc(SCC(=O)N3CCOCC3)n(C)c2=O)cc1C | nt | nt | nt | -20% | -25% | nt
C/C(CC(=O)Nc1ccccn1)=N\NC(=O)c1ccccc1O | ? | 21µM* | 9.2µM* | -37% | -24% | i
Cc1cc(N)c2cc(NC(=O)/C=C/c3ccccc3Cl)ccc2n1 | ? | ? | ? | 7.1µM* | 7.1µM* | i
CCn1cc(C(=O)N2CCN(c3cccc(C)c3C)CC2)c2cc(OC)c(OC)cc2c1=O | i | nt | nt | -10% | 10µM* | i
SMILES | KB-3-1 tox | HT1080NT lethal | HT1080 IDH1KD tx | HepG2 tox | TGFb inhibitor | KB-V1 cytotox
Cc1cc(-c2ccc(C)c(S(=O)(=O)NC3CCCCC3)c2)on1 | i | nt | nt | -38% | ? | ?
COc1ccc2c(c1)cc1c(=O)n(CC(=O)NC3CC3)nc(C)n12 | i | nt | nt | -3% | -9% | i
Cc1ccc(S(=O)(=O)Nc2ccc(-c3ccc(N4CCCCCC4)nn3)cc2)c(C)c1 | i | nt | nt | 5% | -7% | ?
O=[N+]([O-])c1ccc(-c2nc(-c3ccncc3)no2)cc1 | i | -2% | 2% | 1% | 28% | 18µM*
Cc1csc2nc(COC(=O)c3cccc(NC(=O)COc4ccccc4Cl)c3)cc(=O)n12 | nt | nt | nt | -13% | -5% | nt
Cc1ccc(Cl)cc1N1C(=O)N(Cc2ccc(C#N)cc2)c2ccccc2S1(=O)=O | i | nt | nt | -18% | -7% | i
COc1ccc(S(=O)(=O)NCC(c2ccco2)N2CCN(c3ccccc3F)CC2)cc1C (configuration not stated) | nt | nt | nt | -11% | -1% | nt
Cc1ccc(NC(=O)CCl)cc1S(=O)(=O)N1CCCCCC1 | ? | 16µM* | 8.2µM* | -41% | ? | ?
CN1c2ccccc2C(O)=C(C(=S)Nc2ccccc2)S1(=O)=O | i | -5% | -5% | -7% | -7% | i
COc1ccc(-c2ccnc3nc(N4CCN(c5ccccc5)CC4)nn23)cc1 | ? | 1% | -12% | 2% | -2% | 21µM*
O=C1CCN(Cc2ccccc2)C(=S)N1 | i | 0% | 13% | 0% | 9% | i
CC1Nc2ncnc(N3CCc4ccccc4C3)c2N(Cc2ccc(Br)cc2)C1=O (configuration not stated) | ? | ? | ? | -24% | ? | ?
O=C(Cn1ncc2ccsc2c1=O)N1CCN(c2ccc(Cl)cc2)CC1 | ? | nt | nt | -21% | 0% | 21µM*
O=C(c1cc2c(s1)CCCC2)N1CCN(S(=O)(=O)c2ccccc2)CC1 | i | 1% | -3% | 10µM* | 0% | ?
CN(c1ncnc2onc(-c3cccc(Cl)c3)c12)C1CCCCC1 | i | nt | nt | -27% | ? | i
COc1ccc(CN2CC[C@H]3C=CC[C@@H](C(=O)Nc4ccc(Cl)c(C(F)(F)F)c4)[C@H]3C2=O)cc1OC | i | -9% | -11% | -14% | 11µM*! | ?
CCc1cccc(C)c1NC(=O)c1cc(S(=O)(=O)N(Cc2ccc(C(=O)OC)cc2)Cc2ccc(OC)c(OC)c2)ccc1F | nt | nt | nt | 6% | -1% | nt
CN(C(=O)CN1C(=O)NC(C)(c2cccc(Br)c2)C1=O)C1CCCCC1 (configuration not stated) | i | 4% | 13% | -2% | ? | 23µM*

Screening results deposited in PubChem by National Center for Advancing Translational Sciences (NCATS).
